According to the supplement of paper PMC12067926:

Each molecule was assayed on Pseudomonas 2 (Pseudomonas vancouverensis) (assay: relative growth (AUC of 72 h growth curve relative to DMSO control, dAUC) (ratio); higher = more growth (less inhibition), active = hit call of the paper). Conditions: 20 µM;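 active = growth AUC significantly below the DMSO wells by Dunnett test; inactive = the rest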.
Outline: (§1)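 Whole sediment communities and bacterial isolates from Icelandic stream sediments and Silwood Park soil were brought to carrying capacity in Luria–Bertani medium. They were then diluted 1:100 into 96-well plates with each chemical at 20 µM in 1% DMSO, and A600 was recorded every hour for 72 h. The area under each growth curve, integrated by spline, was averaged across three biological replicates. This figure, divided by the mean of the DMSO controls, gives relative growth (dAUC).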

SMILES | relative growth
Nc1c([N+](=O)[O-])ccc(Oc2ccccc2)c1Cl | 0.982 (inactive)
C/C(=N\C#N)N(C)Cc1ccc(Cl)nc1 | 1 (inactive)
CCC(C)(C)C(=O)OC1=C(c2ccc(Cl)cc2Cl)C(=O)OC12CCCCC2 | 0.983 (inactive)
CC1(C)CON(Cc2ccccc2Cl)C1=O | 0.981 (inactive)
CC[C@H](C)[C@H]1O[C@]2(C=C[C@@H]1C)C[C@@H]1C[C@@H](C/C=C(\C)[C@@H](O[C@H]3C[C@H](OC)[C@@H](O[C@H]4C[C@H](OC)[C@@H](O)[C@H](C)O4)[C@H](C)O3)[C@@H](C)/C=C/C=C3\CO[C@@H]4[C@H](O)C(C)=C[C@@H](C(=O)O1)[C@]34O)O2.CO[C@H]1C[C@H](O[C@H]2[C@H](C)O[C@@H](O[C@@H]3/C(C)=C/C[C@@H]4C[C@@H](C[C@]5(C=C[C@H](C)[C@@H](C(C)C)O5)O4)OC(=O)[C@@H]4C=C(C)[C@@H](O)[C@H]5OC/C(=C\C=C\[C@@H]3C)[C@]54O)C[C@@H]2OC)O[C@@H](C)[C@@H]1O | 1.01 (inactive)
CCC(CC)Nc1c([N+](=O)[O-])cc(C)c(C)c1[N+](=O)[O-] | 0.981 (inactive)
Cc1c(COC(=O)[C@@H]2[C@H](/C=C(\Cl)C(F)(F)F)C2(C)C)cccc1-c1ccccc1 (racemic) | 0.983 (inactive)
CS(=O)(=O)c1ccc(C(=O)C2C(=O)CCCC2=O)c([N+](=O)[O-])c1 | 1.02 (inactive)
N#Cc1cc(Br)c(O)c(Br)c1 | 1.02 (inactive)
CNC(=O)CSP(=S)(OC)OC | 0.991 (inactive)
COP(=S)(OC)SCN1C(=O)c2ccccc2C1=O | 0.981 (inactive)
OC(Cn1cncn1)(c1ccc(F)cc1)c1ccccc1F (centres undefined) | 0.999 (inactive)
CN1COCN(Cc2cnc(Cl)s2)/C1=N\[N+](=O)[O-] | 1.03 (inactive)
N#CC(CCc1ccc(Cl)cc1)(Cn1cncn1)c1ccccc1 (centres undefined) | 0.921 (inactive)
CCSC(C)CC1CC(=O)C(/C(CC)=N/OC/C=C/Cl)=C(O)C1 (mixture of isomers) | 0.999 (inactive)
CCCCc1c(C)nc(NCC)nc1OS(=O)(=O)N(C)C | 0.978 (inactive)
CCCN(CCC)C(=O)SCc1ccccc1 | 1.05 (inactive)
O=C(O)COc1ccc(Cl)cc1Cl | 0.971 (inactive)
O=C1C2(Cl)C3(Cl)C4(Cl)C(Cl)(Cl)C5(Cl)C3(Cl)C1(Cl)C5(Cl)C24Cl (centres undefined) | 0.962 (inactive)

SMILES | relative growth
Nc1c(Cl)c(F)nc(OCC(=O)O)c1Cl | 1 (inactive)
Cc1cccc2sc3nncn3c12 | 0.997 (inactive)
O=C(O)CNCP(=O)(O)O | 0.994 (inactive)
CCNC(=O)NC(=O)/C(C#N)=N/OC | 0.96 (inactive)
Cc1cc(C2CC2)nc(Nc2ccccc2)n1 | 1 (inactive)
COP(=O)(NC(C)=O)SC (centres undefined) | 1.02 (inactive)
Cc1nnc(-c2ccccc2)c(=O)n1N | 0.997 (inactive)
Clc1ccc(C(c2ccc(Cl)cc2)C(Cl)(Cl)Cl)cc1 | 0.992 (inactive)
O=C(Nc1ccc(F)cc1F)c1cccnc1Oc1cccc(C(F)(F)F)c1 | 1.01 (inactive)
N#Cc1sc2c(=O)c3ccccc3c(=O)c=2sc1C#N | 0.929 (inactive)
CC[C@H](C)C1O[C@]2(C=C[C@@H]1C)C[C@@H]1C[C@@H](C/C=C(\C)[C@@H](O[C@H]3C[C@H](OC)[C@@H](O[C@H]4C[C@H](OC)[C@H](NC)[C@H](C)O4)[C@H](C)O3)[C@@H](C)/C=C/C=C3\CO[C@@H]4[C@H](O)C(C)=C[C@@H](C(=O)O1)[C@]34O)O2 (some centres undefined) | 0.971 (inactive)
CNC(=O)Oc1cccc2ccccc12 | 1.04 (inactive)
COP(N)(=O)SC (centres undefined) | 0.982 (inactive)
COC(=O)NC(=S)Nc1ccccc1NC(=S)NC(=O)OC | 0.969 (inactive)
COP(=O)(OC)OC=C(Cl)Cl | 0.963 (inactive)
CC(C)N(C(=O)COc1nnc(C(F)(F)F)s1)c1ccc(F)cc1 | 1.03 (inactive)
CCc1cc(C)cc(CC)c1-c1c(OC(=O)C(C)(C)C)n2n(c1=O)CCOCC2 | 0.992 (inactive)
CNC(=O)ON=C(C)SC | 0.956 (inactive)

What follows are molecules tested on Pseudomonas 3 (Pseudomonas mandelii) in the same assay as above. Conditions: 20 µM.
Outline: as §1

SMILES | relative growth
Nc1c([N+](=O)[O-])ccc(Oc2ccccc2)c1Cl | 1.03 (inactive)
C/C(=N\C#N)N(C)Cc1ccc(Cl)nc1 | 0.987 (inactive)
CCC(C)(C)C(=O)OC1=C(c2ccc(Cl)cc2Cl)C(=O)OC12CCCCC2 | 1.04 (inactive)
CC1(C)CON(Cc2ccccc2Cl)C1=O | 1.06 (inactive)
CC[C@H](C)[C@H]1O[C@]2(C=C[C@@H]1C)C[C@@H]1C[C@@H](C/C=C(\C)[C@@H](O[C@H]3C[C@H](OC)[C@@H](O[C@H]4C[C@H](OC)[C@@H](O)[C@H](C)O4)[C@H](C)O3)[C@@H](C)/C=C/C=C3\CO[C@@H]4[C@H](O)C(C)=C[C@@H](C(=O)O1)[C@]34O)O2.CO[C@H]1C[C@H](O[C@H]2[C@H](C)O[C@@H](O[C@@H]3/C(C)=C/C[C@@H]4C[C@@H](C[C@]5(C=C[C@H](C)[C@@H](C(C)C)O5)O4)OC(=O)[C@@H]4C=C(C)[C@@H](O)[C@H]5OC/C(=C\C=C\[C@@H]3C)[C@]54O)C[C@@H]2OC)O[C@@H](C)[C@@H]1O | 1.03 (inactive)
CCC(CC)Nc1c([N+](=O)[O-])cc(C)c(C)c1[N+](=O)[O-] | 1.03 (inactive)
Cc1c(COC(=O)[C@@H]2[C@H](/C=C(\Cl)C(F)(F)F)C2(C)C)cccc1-c1ccccc1 (racemic) | 0.977 (inactive)
CS(=O)(=O)c1ccc(C(=O)C2C(=O)CCCC2=O)c([N+](=O)[O-])c1 | 1.03 (inactive)
N#Cc1cc(Br)c(O)c(Br)c1 | 1.09 (inactive)
CNC(=O)CSP(=S)(OC)OC | 1.02 (inactive)
COP(=S)(OC)SCN1C(=O)c2ccccc2C1=O | 0.971 (inactive)
OC(Cn1cncn1)(c1ccc(F)cc1)c1ccccc1F (centres undefined) | 1.03 (inactive)
CN1COCN(Cc2cnc(Cl)s2)/C1=N\[N+](=O)[O-] | 1.05 (inactive)
N#CC(CCc1ccc(Cl)cc1)(Cn1cncn1)c1ccccc1 (centres undefined) | 0.992 (inactive)
CCSC(C)CC1CC(=O)C(/C(CC)=N/OC/C=C/Cl)=C(O)C1 (mixture of isomers) | 1.02 (inactive)
CCCCc1c(C)nc(NCC)nc1OS(=O)(=O)N(C)C | 1.02 (inactive)
CCCN(CCC)C(=O)SCc1ccccc1 | 1.09 (inactive)
O=C(O)COc1ccc(Cl)cc1Cl | 1.04 (inactive)
O=C1C2(Cl)C3(Cl)C4(Cl)C(Cl)(Cl)C5(Cl)C3(Cl)C1(Cl)C5(Cl)C24Cl (centres undefined) | 0.955 (inactive)

SMILES | relative growth
Nc1c(Cl)c(F)nc(OCC(=O)O)c1Cl | 0.978 (inactive)
Cc1cccc2sc3nncn3c12 | 1.03 (inactive)
O=C(O)CNCP(=O)(O)O | 1.05 (inactive)
CCNC(=O)NC(=O)/C(C#N)=N/OC | 0.993 (inactive)
Cc1cc(C2CC2)nc(Nc2ccccc2)n1 | 1.03 (inactive)
COP(=O)(NC(C)=O)SC (centres undefined) | 1.08 (inactive)
Cc1nnc(-c2ccccc2)c(=O)n1N | 1.03 (inactive)
Clc1ccc(C(c2ccc(Cl)cc2)C(Cl)(Cl)Cl)cc1 | 1.02 (inactive)
O=C(Nc1ccc(F)cc1F)c1cccnc1Oc1cccc(C(F)(F)F)c1 | 1.05 (inactive)
N#Cc1sc2c(=O)c3ccccc3c(=O)c=2sc1C#N | 0.887 (active)
CC[C@H](C)C1O[C@]2(C=C[C@@H]1C)C[C@@H]1C[C@@H](C/C=C(\C)[C@@H](O[C@H]3C[C@H](OC)[C@@H](O[C@H]4C[C@H](OC)[C@H](NC)[C@H](C)O4)[C@H](C)O3)[C@@H](C)/C=C/C=C3\CO[C@@H]4[C@H](O)C(C)=C[C@@H](C(=O)O1)[C@]34O)O2 (some centres undefined) | 1.08 (inactive)
CNC(=O)Oc1cccc2ccccc12 | 0.996 (inactive)
COP(N)(=O)SC (centres undefined) | 1.06 (inactive)
COC(=O)NC(=S)Nc1ccccc1NC(=S)NC(=O)OC | 0.99 (inactive)
COP(=O)(OC)OC=C(Cl)Cl | 1.04 (inactive)
CC(C)N(C(=O)COc1nnc(C(F)(F)F)s1)c1ccc(F)cc1 | 1.07 (inactive)
CCc1cc(C)cc(CC)c1-c1c(OC(=O)C(C)(C)C)n2n(c1=O)CCOCC2 | 1.01 (inactive)
CNC(=O)ON=C(C)SC | 0.999 (inactive)
